This is part of a sample that, as a whole, favours compounds with a hit. Of some 79,000 tested, about 15% had one in any assay. Unmarked numbers belong to inactive results. Calls of active or inactive are those of the source. Rule as the data show it: active = growth inhibition above about 70%; inactive = the rest.
Assay: NCI Yeast Anticancer Drug Screen. Data for the rad50 strain (AID 155);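 also: 0% = growth of vehicle-only cultures of the same strain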
Conditions: S. cerevisiae rad50 strain growth inhibition; at 5.0 µM (retest, dose inferred, filed as 0.5); active compounds read high
Method in brief: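 Yeast carrying a defined DNA repair defect were exposed to test compounds, and growth was compared with vehicle-treated controls to give percent inhibition.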

SMILES | growth inhibition
COC(=O)c1ccc(NN)cc1 | 12%
O=[N+]([O-])c1ccc(-c2nc3c(o2)CCC3)cc1 | -85%
Cc1ccc(S(=O)(=O)N/N=C(\C=C\c2ccccc2)c2ccccc2)cc1 | -1%
[N-]=[N+]=NC1=CC(=O)c2cccc3cccc1c23 | 45%
CCOc1ccc2nc3cc(Cl)ccc3[n+](C)c2c1 | 20%
Cc1ccc(C(c2ccc(N(C)C)cc2)c2ccc(N(C)C)cc2)cc1 | 97% (active)
O=[N+]([O-])c1ccc2c(c1)[n+]([O-])c1[nH]c3ccccc3c1[n+]2[O-] (tested in a mixture with another compound) | 85% (active)
C/C(=N\NC(=S)N1CCCCCC1)c1cccc2cccnc12 | -3%
CC(C)c1cc(O)c(C(C)(C)C)cc1Cl | -1%
CN(C)c1ccc(/C=C(/NC(=O)c2ccccc2)c2nc3ccc(Cl)cc3[nH]2)cc1 | 16%
CC(C)(C)c1ccc2c(c1)C(O)(c1ccccc1)C1OC1(C(C)(C)C)C2=O (stereo not given) | 10%
CCCCCCCCCCCCOP(=O)(N1CC1(C)C)N1CC1(C)C (stereo not given) | 4%
Cc1ccc(C(=O)CC(N)C(=O)O)cc1 (stereo not given) | -2%
COC(=O)CCC(=O)NCCc1ccc2c([nH]c3ccccc32)c1C | 12%
Nc1ccc(C(=O)N/C(=C\C=C\c2ccco2)c2nc3c4c(ccc3[nH]2)C(=O)c2ccccc2C4=O)cc1 | 23%
Oc1ccc(CCCCCc2ccc(O)cc2)cc1 | 4%
O=C(O)C1C(C(=O)O)C2C(=O)C=CC1N2Cc1ccccc1 (stereo not given) | 11%
CC1(C)CC(=O)C(c2ccccc2[N+](=O)[O-])=C(O)C1 | 4%
ON(Cc1ccccc1)C(=S)c1ccccc1 | 23%
CCCCC(O)(c1ccc2nc(NC(=O)OC)[nH]c2c1)c1cccs1 (stereo not given) | -7%

SMILES | growth inhibition
O=C(O)CC/C(=N\Nc1ccccc1)C(=O)O | 3%
CC(C)(c1ccc(OC#N)cc1)c1ccc(OC#N)cc1 | 21%
C=CC(C)(CCC=C(C)C)OC(=O)Nc1ccccc1 (stereo not given) | 19%
Cc1ccc(Cc2nc(=S)[nH][nH]2)cc1 | 20%
Cc1c(Cl)c(S(N)(=O)=O)cc2c1NC=NS2(=O)=O | 10%
O=C(c1cccnc1)N(C1CCCCC1)C1CCCCC1 | 3%
COc1cc(NCC(C)(O)CN2CCC(C)CC2C)c2ncccc2c1 (stereo not given) | 14%
O=C1C=CC(=Nc2cccc3c2-c2ccccc2C3)O1 | 98% (active)
CC(O)c1c2c(cc3c1CC1(C3)Cc3cc4c(c(C(C)O)c3C1)CCC4)CCC2 (stereo not given) | -18%
CCCCCCCCCCCCCCCC[N+](C)(C)CCl | 99% (active)
CCCCC(CC)CNc1ncnc2c1cnn2C (stereo not given) | 1%
O=C1NN(C2=NNC3(C(=O)N2)c2ccccc2-c2ccccc23)C(c2ccccc2)=N/C1=C/c1ccc(Cl)cc1 | -9%
CCCCc1ccc2nccc(N/N=C/c3ccc(OC)c4ccccc34)c2c1 | 1%
CC(C)(C[NH-])C[NH-].[Cl][Pt+2]([Cl])([Cl])[Cl] | 78% (active)
O=C(O)C1(Cc2ccc3c(c2)CCC3)Cc2ccccc2C1 | 18%
CCN(CC)C(C)(C)C(=O)/C=C/c1ccc(Cl)cc1 | -5%
CCc1ccccc1NC(=O)C(=O)C(C#N)c1c(Cl)cccc1Cl (stereo not given) | -8%
COc1c(OC)c(C2(O)C(=O)N(C)c3ccccc32)c(OC)c(OC)c1C1(O)C(=O)N(C)c2ccccc21 (stereo not given) | -1%
Nc1ccc2ccccc2c1N=Cc1ccccc1[N+](=O)[O-] | -3%
O=[N+]([O-])C1=Cc2cc(Cl)ccc2OC1c1cccc2ccccc12 (stereo not given) | 98% (active)

Same assay, conditions: S. cerevisiae rad50 strain growth inhibition; at 50.0 µM (retest, dose inferred, filed as 5.0); active compounds read high

SMILES | growth inhibition
COC(=O)c1ccc(NN)cc1 | 39%
O=[N+]([O-])c1ccc(-c2nc3c(o2)CCC3)cc1 | -83%
Cc1ccc(S(=O)(=O)N/N=C(\C=C\c2ccccc2)c2ccccc2)cc1 | 32%
[N-]=[N+]=NC1=CC(=O)c2cccc3cccc1c23 | 99% (active)
CCOc1ccc2nc3cc(Cl)ccc3[n+](C)c2c1 | 79% (active)
Cc1ccc(C(c2ccc(N(C)C)cc2)c2ccc(N(C)C)cc2)cc1 | 89% (active)
O=[N+]([O-])c1ccc2c(c1)[n+]([O-])c1[nH]c3ccccc3c1[n+]2[O-] (tested in a mixture with another compound) | 88% (active)
C/C(=N\NC(=S)N1CCCCCC1)c1cccc2cccnc12 | 14%
CC(C)c1cc(O)c(C(C)(C)C)cc1Cl | 15%
CN(C)c1ccc(/C=C(/NC(=O)c2ccccc2)c2nc3ccc(Cl)cc3[nH]2)cc1 | 16%
CC(C)(C)c1ccc2c(c1)C(O)(c1ccccc1)C1OC1(C(C)(C)C)C2=O (stereo not given) | 85% (active)
CCCCCCCCCCCCOP(=O)(N1CC1(C)C)N1CC1(C)C (stereo not given) | 61%
Cc1ccc(C(=O)CC(N)C(=O)O)cc1 (stereo not given) | 0%
COC(=O)CCC(=O)NCCc1ccc2c([nH]c3ccccc32)c1C | 5%
Nc1ccc(C(=O)N/C(=C\C=C\c2ccco2)c2nc3c4c(ccc3[nH]2)C(=O)c2ccccc2C4=O)cc1 | 75% (active)
Oc1ccc(CCCCCc2ccc(O)cc2)cc1 | 99% (active)
O=C(O)C1C(C(=O)O)C2C(=O)C=CC1N2Cc1ccccc1 (stereo not given) | 46%
CC1(C)CC(=O)C(c2ccccc2[N+](=O)[O-])=C(O)C1 | 6%
ON(Cc1ccccc1)C(=S)c1ccccc1 | 98% (active)
CCCCC(O)(c1ccc2nc(NC(=O)OC)[nH]c2c1)c1cccs1 (stereo not given) | 58%

SMILES | growth inhibition
O=C(O)CC/C(=N\Nc1ccccc1)C(=O)O | 96% (active)
CC(C)(c1ccc(OC#N)cc1)c1ccc(OC#N)cc1 | 78% (active)
C=CC(C)(CCC=C(C)C)OC(=O)Nc1ccccc1 (stereo not given) | -13%
Cc1ccc(Cc2nc(=S)[nH][nH]2)cc1 | 19%
Cc1c(Cl)c(S(N)(=O)=O)cc2c1NC=NS2(=O)=O | -10%
O=C(c1cccnc1)N(C1CCCCC1)C1CCCCC1 | 4%
COc1cc(NCC(C)(O)CN2CCC(C)CC2C)c2ncccc2c1 (stereo not given) | 57%
O=C1C=CC(=Nc2cccc3c2-c2ccccc2C3)O1 | 99% (active)
CC(O)c1c2c(cc3c1CC1(C3)Cc3cc4c(c(C(C)O)c3C1)CCC4)CCC2 (stereo not given) | 98% (active)
CCCCCCCCCCCCCCCC[N+](C)(C)CCl | 100% (active)
CCCCC(CC)CNc1ncnc2c1cnn2C (stereo not given) | 92% (active)
O=C1NN(C2=NNC3(C(=O)N2)c2ccccc2-c2ccccc23)C(c2ccccc2)=N/C1=C/c1ccc(Cl)cc1 | -5%
CCCCc1ccc2nccc(N/N=C/c3ccc(OC)c4ccccc34)c2c1 | 91% (active)
CC(C)(C[NH-])C[NH-].[Cl][Pt+2]([Cl])([Cl])[Cl] | 97% (active)
O=C(O)C1(Cc2ccc3c(c2)CCC3)Cc2ccccc2C1 | 18%
CCN(CC)C(C)(C)C(=O)/C=C/c1ccc(Cl)cc1 | 69%
CCc1ccccc1NC(=O)C(=O)C(C#N)c1c(Cl)cccc1Cl (stereo not given) | -2%
COc1c(OC)c(C2(O)C(=O)N(C)c3ccccc32)c(OC)c(OC)c1C1(O)C(=O)N(C)c2ccccc21 (stereo not given) | 2%
Nc1ccc2ccccc2c1N=Cc1ccccc1[N+](=O)[O-] | 72% (active)
O=[N+]([O-])C1=Cc2cc(Cl)ccc2OC1c1cccc2ccccc12 (stereo not given) | 83% (active)
